# In PubChem BioAssay AID686978 (National Center for Advancing Translational Sciences (NCATS), 2013):
# In all, about 420,000 compounds went through this assay and about 64,000 (15%) were called active. Inconclusive results (about 27%) are left out. Only a sample is shown. Unmarked numbers belong to inactive results. Calls come from the whole dose curve; as a rule, active = well fitted inhibition curve with a large enough effect; inconclusive = small, poorly fitted or top-dose-only effect; inactive = flat fitted curve, though single readings scatter.
# Assay: qHTS for Inhibitors of human tyrosyl-DNA phosphodiesterase 1 (TDP1): qHTS in cells in absence of CPT; note: nearly all actives have a fitted effect of over 55% in size
# Conditions: DT40 Tdp1-/- hTDP1 cells, no CPT, ATP luminescence, 48 h; activity change, negative = growth inhibition: at 46.2 µM (top of the series)
# How it was run: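 Growth kinetics read by CellTiter-Glo luminescence after ≥48 hr at 37 °C. Cells: DT40 Tdp1-/- stably carrying human TDP1, 400 per well, compound exposure in the absence of CPT (DMSO vehicle).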
# % is set by controls: 0 for no effect and ±100 for the full control effect; potency is the fitted concentration of half-maximal effect.
SMILES,Potency,"activity change, negative = growth inhibition"
Cc1cccc(C)c1NC(=O)CNC(=O)c1ccc2c(c1)OCCO2,,-2.88%
COc1ccc(C2=CC(c3cccc(OC)c3)n3nnnc3N2)cc1 (centres undefined),29.1 µM (active),
CC(C)Oc1ccc(C(=O)NC(C)(C)CO)cc1,,-14.9%
CNC(=O)c1sc(NCc2ccccc2OC)nc1C,,-16.5%
CCOC(=O)c1c(C)oc2nc(C)nc(N3CCN(c4ccc(OC)cc4)CC3)c12,8.2 µM (active),
CCOC(=O)CCCNC(=O)CN1C(=O)NC(CCc2ccccc2)C1=O (centres undefined),,1.07%
COc1ccc(CCn2ccc(O)c(Cc3ccc(Cl)cc3Cl)c2=O)cc1OC,,-13.3%
C/C=N/NC(=O)CCCC(=O)N/N=C/C,,7.5%
O=S(=O)(c1ccc(Br)c2ccccc12)N1CCOCC1,,-4.4%
CCc1nnc(NC(=O)CCCSc2nc3ccccc3[nH]2)s1,,-6.59%
CC(C)C(C(=O)NC1CCCCC1)N(CC1CCCO1)C(=O)CNS(=O)(=O)c1ccc(F)cc1 (centres undefined),,-25.5%
O=C(Nc1nnc(C2CC2)s1)C1=NN(C2CCS(=O)(=O)C2)C(=O)CC1 (centres undefined),,12.2%
O=C(CN1CCOC1=O)N1CCCC(Nc2ccc(F)c(F)c2)C1 (centres undefined),inactive,
Cc1cc(NC(=O)[C@H](C)NC(=O)c2ccco2)ccc1Br,,-28%
Cc1ccccc1OCC(=O)NNC(=O)c1cc(S(=O)(=O)N(C)C)ccc1N1CCCC1,,-22.5%
COc1ccccc1CNC(=O)C1Cc2ccccc2C(=O)O1 (centres undefined),,9.48%
COc1ccccc1-c1nnc(NC(=O)c2cccc(N3C(=O)CCC3=O)c2)o1,,7.07%
CCCC1NC(=O)NC(C)=C1C(=O)OCC (centres undefined),,-0.636%
Cc1ccc2nc(NC(=O)c3nc(SCc4ccccc4F)ncc3Cl)sc2c1,,11%
CC(=O)NC1CCN(CC(=O)Nc2nccs2)CC1,,8.15%
COc1cccc(-c2nn(C)c3sc(C(=O)N4CCN(c5ccccc5)CC4)cc23)c1,23.1 µM (active),
Cc1ccc(C)c2[nH]c(=O)c(CCNC(=O)c3cccs3)cc12,,-24.4%
Cc1ccc(C(=O)Cn2cccn2)cc1,,-9.49%
O=C(Nc1ccccc1)Oc1cccc2cccnc12,1.03 µM (active),
Cn1c(SCC(=O)Nc2nccs2)nnc1-c1cccnc1,,8.51%
O=C(NCc1cccnc1)Nc1ccccc1F,,-1.9%
O=C(CN1CCN(C(=O)c2ccco2)CC1)Nc1ccc(Cl)c(C(F)(F)F)c1,16.4 µM (active),

SMILES,Potency,"activity change, negative = growth inhibition"
COC(=O)c1ccc(Cc2ccccc2)o1,,-14%
O=S(=O)(NCCS(=O)(=O)N1CCN(c2ccccc2)CC1)c1ccc(F)cc1,,-13.9%
CCOC(=O)c1cnc(SCC(=O)Nc2ccccc2C(=O)OC)nc1N,23.1 µM (active),
COc1ccc(CC(=O)NCc2nnc(SCC(=O)Nc3ncc(C)s3)n2C)cc1,16.4 µM (active),
CCOc1cc2[nH]c(=S)n(CCN3CCCCC3C)c(=O)c2cc1OCC (centres undefined),,-22.3%
C/C(=N\NS(=O)(=O)c1cccc([N+](=O)[O-])c1)c1cc2ccccc2o1,,-20.6%
Cc1nc2cc(NC(=O)[C@@H]3C[C@@H](Sc4ccccn4)CN3Cc3ccccc3C)ccc2s1,inactive,
O=C(Nc1ccccc1)Nc1ccccc1C(=O)NCc1ccco1,,-17.1%
CC(C)(C)c1cc(C(=O)N/N=C/c2ccc([N+](=O)[O-])s2)n[nH]1,11.6 µM (active),
COc1cc(OC)c2c(c1)OC(=O)CC2c1cc(OC)c(OC)c(OC)c1 (centres undefined),,4.96%
C=CCOc1ccc(/C=N/n2cncn2)cc1OC,,-10.4%
COc1cc(CN2CCC(C(N)=O)CC2)ccc1OCc1ccccc1,,-5.51%
CC(=O)N(O)CCCCCNC(=O)CCC(=O)N(O)CCCCCNC(=O)CCC(=O)N(O)CCCCCNC(=O)CCC(=O)O,,-5.15%
O=C1CSc2ccc(C(=O)NCc3ccccn3)cc2N1,,5.72%
O=C(Cc1ccccc1)N1N=C(c2ccncc2)CC1(O)C(F)(F)F (centres undefined),,-21.2%
Cc1ccc(NC(=O)Cc2ccc(NC(=O)N3CCCCc4ccccc43)cc2)cc1,23.1 µM (active),
CC1(C(=O)NS(=O)(=O)Cc2cccc(Cl)c2)CCN1C(=O)Cc1ccc(Cl)cc1Cl (centres undefined),,-1.96%
O=c1cc(N2CCN(Cc3ccccc3)CC2)c(-c2ccccc2)n[nH]1,,-23.5%
COc1ccc(C)cc1NC(=O)CCC(=O)Nc1nnc(C(F)(F)F)s1,,-0.883%
COc1c(F)c(F)c(-c2csc(N)n2)c(F)c1F,,-28.9%
CCOC(=O)c1cc(-c2nnc(-c3cc(OC)c(OC)c(OC)c3)o2)c(C)nc1C,16.4 µM (active),
COc1ccc(NC(=O)c2sc3nc[nH]c(=O)c3c2C)cc1,,-20.4%
CC(=O)c1cccc(NC(=O)c2ccncc2)c1,,-20.5%
CCN1CCN(c2nc(Nc3cccc(F)c3)nc(N)c2[N+](=O)[O-])CC1,,-20.6%
COc1ccc(Br)cc1CN(C)C(=O)C1CC(=O)N(C2CCCC2)C1 (centres undefined),23.1 µM (active),
Cc1cc2oc3ccc(NCCC4CCCN4C)cc3c(=O)c2cc1C (centres undefined),16.4 µM (active),
CCc1ccc(Nc2nn3c(=O)c4cc5c(cc4nc3s2)OCO5)cc1,,-10.1%
